Experimental data: PubChem BioAssay AID504602 (National Center for Advancing Translational Sciences (NCATS), 2011)
Records with an inconclusive call do not appear. Calls of active or inactive are those of the source. Calls follow the shape of the dose curve; as a rule, active = well fitted curve in the direction sought with a large enough effect; inconclusive = small, poorly fitted or top-dose-only effect, or effect the other way, or another doubt; inactive = no such curve, though single readings can be large or run the other way.

Test: Quantitative high throughput screen to test cell viability of anti-malarial compounds targeting the delayed death phenotype
Conditions: HepG2 viability, CellTiter-Glo luminescence, 48 h; series mostly up to 46.1 µM
Description: The biochemical processes that make this organelle essential for erythrocytic stage parasites are not well understood. However, antibiotics, such as azithromycin and tetracycline, which target the apicoplast translational machinery, have a potent antimalarial effect. […] We have developed a cell-based assay that measures parasite growth based on the expression of an integrated copy of a firefly luciferase reporter. To detect small molecules that cause this 'delayed death' phenotype, erythrocytes infected with the luciferase-expressing parasites were incubated with compounds for either one or two generations, corresponding to 48 and 96 hours, respectively. Compounds that inhibit parasite growth in the second generation, but not the first, should be enriched in antimalarials that target the apicoplast. Growth inhibition is detected by a decrease in luciferase activity. The goal of this counterscreen is to measure the cytoxoxicity (against HepG2 cell line) of a set of anti-malarial compounds that target the delayed death pheonotype as identified by the qHTS assay that inhibit the development of the apicoplast in the malarial parasite Plasmodium falciparum. NIH Molecular Libraries Probe Production Network [MLPCN] […]
Cells were plated at a density of 2000 cells/well/5uL in 1536 well white tissue culture plate with culture medium. […] Luminescence was measured using ViewLux (1 second, slow, 2X).

Q: For `C[C@@H]1CN([C@@H](C)CO)C(=O)c2cc(NC(=O)Nc3ccccc3)ccc2O[C@@H](C)CCCCO[C@H]1CN(C)C(=O)Oc1ccccc1`, which outcome is on record?
A: The outcome was “inactive”.
